{"source": "PubChem BioAssay AID2546", "about": "(National Center for Advancing Translational Sciences (NCATS), 2010)", "note": "In all, about 310,000 compounds went through this assay and about 11,000 (3.5%) were called active. A call without a number means that no potency is given here. Inconclusive results (about 8%) are left out. This is one part of a sample in which actives are shown more often than they occur. Values without a mark were called inactive. Calls follow the shape of the dose curve; as a rule, active = well fitted inhibition curve with a large enough effect; inconclusive = small, poorly fitted or top-dose-only effect, or effect the other way; inactive = flat fitted curve, though single readings scatter. Potency is read from the fitted curve at half-maximal effect.", "data": [{"test": "VP16 counterscreen qHTS for inhibitors of ROR gamma transcriptional activity; also: nearly all actives have a fitted effect of over 50% in size", "details": "Drosophila S2 Gal4-VP16 UAS-luciferase, luminescence, 20 h; series mostly up to 53.6 µM", "text": "NIH Molecular Libraries Probe Production Network [MLPCN]\nNIH Chemical Genomics Center [NCGC]\nAssay Provider: Dan Littman, New York University\nThe retinoic acid-related orphan receptor (ROR) gamma is a transcription factor that has a central role in the differentiation of Th17 cells, a subset of T helper cells that secrete the inflammatory cytokines IL-17, IL-17F, and IL-22. Th17 cells have been implicated in graft versus host disease, autoimmune disease and asthma. ROR gamma is induced in naive T helper cells in the presence of TGF-beta combined with IL-6, IL-21, or IL-23, and thereafter directs the expression of the Th17 lineage cytokines. To identify nonspecific inhibitors, a Drosophila Schneider cell line was stably transfected with two vectors: a gene expressing a fusion of the Gal4 DNA binding domain and VP16 transactivation domain under the control of the metallothionine promoter and a Photinus luciferase reporter regulated by the Gal4 binding site enhancer, UAS. […] Small molecule inhibitors that inhibit components common to the RORgt and VP16 assays, such as the Gal4 DNA binding domain or the UAS luciferase reporter, will be active in both assays and thus scored as nonspecific.\nFor screening, 600 cells in 4 uL/well were dispensed into white solid 1536-well plates (Grenier) using a solenoid-based dispenser. Following transfer of 23 nL compound or DMSO vehicle by a pin tool, the plates were incubated 1 hr at ambient temperature, and 1 uL/well copper sulfate (700 uM final concentration) was added. The plates were centrifuged 15 s at 1000 RPM and incubated 20 hr at ambient temperature. After addition of 1.5 uL Photinus luciferase detection reagent, the plates were incubated 10 min at ambient temperature and then read by a ViewLux (Perkin Elmer) to detect luminescence.", "values": [{"smiles": "COc1ccc(CCNC(=O)CS(=O)(=O)Cc2nc(-c3ccc(C)cc3)oc2C)cc1OC", "Potency": "inactive"}, {"smiles": "Cc1ccc(-n2c(C)cc(/C=N\\NC(=O)CC(=O)NC(C)C)c2C)cc1", "Potency": "inactive"}, {"smiles": "O=C(CCc1nnc(Cc2ccc3c(c2)OCO3)o1)NCCc1ccccc1Cl", "Potency": "inactive"}, {"smiles": "COc1ccccc1Cc1nc(-c2ccc(C)cc2)no1", "Potency": "inactive"}, {"smiles": "N#Cc1ccc(C2N=C(c3ccccc3)NO2)cc1", "note": "(stereo not drawn)", "Potency": "inactive"}, {"smiles": "CC(=O)Nc1cc(C(=O)O)ccc1S(=O)(=O)c1ccc(Cl)cc1", "Potency": "inactive"}, {"smiles": "COc1ccccc1/C=N/N1CCN(Cc2ccccc2Cl)CC1", "Potency": "inactive"}, {"smiles": "COc1cccc(OC)c1C(=O)NC(=S)Nc1ccc(N2CCOCC2)c(Cl)c1", "Potency": "inactive"}, {"smiles": "CCOC(=O)C1CCN(C(=O)Cn2nc(C)c3c(C)n(-c4ccccc4)nc3c2=O)CC1", "Potency": "inactive"}, {"smiles": "CC(C)c1ccc2c([Si](C)(C)C)c3c(nc2c1)-c1cccc(=O)n1C3", "Potency": "inactive"}, {"smiles": "COCCNc1nc(-n2nc(C)cc2C)nc2sc3c(c12)CCCC3", "Potency": "3.16 µM (active)"}, {"smiles": "CC1CCCN(S(=O)(=O)c2ccc(-c3ccc(=O)[nH]n3)o2)C1", "note": "(stereo not drawn)", "Potency": "inactive"}, {"smiles": "CCOC(=O)c1c(NC(=S)NC)sc2c1CCCC2", "Potency": "1.41 µM (active)"}, {"smiles": "O=C(Cn1c(NCCO)nc2ccccc21)c1ccc(Cl)cc1Cl", "Potency": "inactive"}, {"smiles": "Cc1cccnc1CC(C)NC(=O)c1cc(COc2cncc(Cl)c2)on1", "note": "(stereo not drawn)", "Potency": "inactive"}, {"smiles": "CC(C)CCNc1nc(N2CCCC2)c2c(c1C#N)CCN(C)C2", "Potency": "11.2 µM (active)"}, {"smiles": "CC(=O)N(CCCN(C)C)c1nc2ccc(C)cc2s1", "Potency": "inactive"}, {"smiles": "O=C(Cc1nc2ccccc2[nH]c1=O)c1ccc(Cl)cc1", "Potency": "inactive"}, {"smiles": "COc1cc(/C=N/O)ccc1OCc1ccc([N+](=O)[O-])cc1", "Potency": "inactive"}, {"smiles": "CC(=O)N1CCN(c2ccc(NCc3ccc(C(C)C)cc3)cc2)CC1", "Potency": "1.12 µM (active)"}, {"smiles": "COc1cc(/C=C/C2=CC(C)(C)NC(=S)N2)cc(OC)c1OC", "Potency": "12.6 µM (active)"}, {"smiles": "COc1cc(NC(=O)C2=C(C)OCCS2)c(Cl)cc1C(=O)NCCN1CCN(C)CC1", "Potency": "inactive"}, {"smiles": "O=C(COc1ccc(Cl)cc1)Nc1ccc2c(c1)OCO2", "Potency": "inactive"}, {"smiles": "Cc1ccc(CS(=O)(=O)c2ncc(Cl)c(C(=O)Nc3nnc(C)s3)n2)cc1", "Potency": "6.31 µM (active)"}, {"smiles": "CC(=O)Nc1ccc(C(=O)N(C2=NC(C)CS2)c2ccc(Cl)cc2)cc1", "note": "(stereo not drawn)", "Potency": "inactive"}, {"smiles": "Cc1ccc(CNS(=O)(=O)c2ccc3c(c2)N(C)CCO3)cc1", "Potency": "inactive"}, {"smiles": "O=C(Cc1cccs1)Nc1cccc(-c2nc3ccccc3[nH]2)c1", "Potency": "inactive"}, {"smiles": "CCOC(=O)c1ccc(NC2Nc3cc(C)nn3S2)cc1", "note": "(stereo not drawn)", "Potency": "inactive"}, {"smiles": "O=C(O)COc1ccc(/C=N/O)cc1Br", "Potency": "inactive"}, {"smiles": "CCNC(=S)N1CCN(C(=O)c2ccco2)CC1", "Potency": "inactive"}, {"smiles": "COC(=O)CN1C(=O)[C@H]2[C@@H](/C=C/c3ccccc3)N3C(=O)CN(CC4CC4)C(=O)[C@@]3(Cc3ccccc3)[C@H]2C1=O", "Potency": "inactive"}, {"smiles": "Brc1cc(/C=N/n2cnnc2)oc1Br", "Potency": "inactive"}, {"smiles": "CC(=O)N/C(=N/c1nc(C)cc(C)n1)Nc1ccc(F)cc1F", "Potency": "inactive"}, {"smiles": "COc1cccc(CN2CCN(Cc3ccc4cccc(F)c4n3)CC2CCO)c1", "note": "(stereo not drawn)", "Potency": "inactive"}, {"smiles": "CCOCCCN1C(=O)C2C(C(=O)Nc3ccc(OCC)cc3)C3C=CC2(O3)C1C(=O)NC1CCCCC1", "note": "(stereo not drawn)", "Potency": "inactive"}, {"smiles": "O=C(C1CCCO1)N1CCN(C(=S)Nc2cccc(Cl)c2)CC1", "note": "(stereo not drawn)", "Potency": "inactive"}, {"smiles": "COc1cc(C(=O)OCC(=O)NC(C)CCc2ccccc2)cc(OC)c1OC", "note": "(stereo not drawn)", "Potency": "inactive"}, {"smiles": "COc1cc2ccccc2cc1C(=O)Nc1ccc(NC(=O)c2cccs2)cc1", "Potency": "inactive"}, {"smiles": "Cc1cc(C)nc(N/N=C/c2ccncc2)n1", "Potency": "inactive"}, {"smiles": "CC1CCN(CC(=O)Nc2nccs2)CC1", "Potency": "inactive"}, {"smiles": "O=C(NNC1=NCCC1)c1cccc(S(=O)(=O)N2CCCCC2)c1", "Potency": "10 µM (active)"}, {"smiles": "CC(=O)Nc1cccc(Nc2nc(-c3cccs3)nc3ccccc23)c1", "Potency": "inactive"}, {"smiles": "CN(C)S(=O)(=O)c1ccc(NC(=O)COC(=O)Cn2[nH]c(=O)c3ccccc3c2=O)cc1", "Potency": "inactive"}, {"smiles": "O=C1/C(=C\\c2ccsc2)NC(=S)N1c1ccccc1", "Potency": "22.4 µM (active)"}, {"smiles": "COc1ccc(CCNC(=O)C(=O)NCC2OCCN2S(=O)(=O)c2ccc(F)cc2)cc1OC", "note": "(stereo not drawn)", "Potency": "inactive"}, {"smiles": "CCOc1ccc2[nH]c(C(=O)N/N=C/c3cccc(OC)c3OC)cc2c1", "Potency": "inactive"}, {"smiles": "Fc1ccc(-c2ccc(NCCN3CCOCC3)nn2)cc1", "Potency": "inactive"}, {"smiles": "CCN(CC)c1ccc(/C=N/NC(=O)CNC(=O)c2cccnc2)cc1", "Potency": "inactive"}, {"smiles": "Cc1cccc(NC(=S)NCc2ccc3[nH]c4c(c3c2)CCCC4)c1", "Potency": "7.08 µM (active)"}, {"smiles": "CCOC(=O)c1c(-c2ccccc2)csc1NC(=S)NC(=O)c1ccccc1", "Potency": "6.31 µM (active)"}, {"smiles": "Cc1nn(CC(=O)NC2CCCCC2)c(=O)c2cccn12", "Potency": "inactive"}, {"smiles": "Cn1c(N2CCOCC2)c(C=O)c2ccccc21", "Potency": "inactive"}, {"smiles": "Cc1onc(C(=O)NN)c1C(=O)N1CCN(C(c2ccccc2)c2ccccc2)CC1", "Potency": "inactive"}]}]}
